Rows were chosen to be rich in hits. Some 4.6% of all compounds tested hit in one or more screens of this group.
tim23-1 inh – growth inhibitors of tim23-1 mutant yeast, primary screen, luminescence, uHTS. inhibition, % at 20 µM. 330,000 compounds, 1.3% hits. S. cerevisiae tim23-1 growth, BacTiter-Glo luminescence, 24 h. AID 463212, 2010;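 active = growth inhibition of the mutant yeast at or above 50%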;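 also: temperature-sensitive mutant grown at 25 °C; plate controls were DMSO-treated mutant yeast for no effect and medium wells lacking yeast for full effect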
SKKanGAS inh – S. pyogenes SKKanGAS growth inhibitors in kanamycin, primary screen, streptokinase expression inhibitor project, SKKanGAS strain, BacTiter-Glo luminescence. 6 h. inhibition, % at 7.5 µM. 300,000 compounds, 1.3% hits. AID 1662, 2009;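 active = mean replicate score, as percent of positive control median, at least 50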;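 also: strain carries kanamycin resistance gene driven by streptokinase promoter and grows in 40 µg/ml kanamycin; loss of luminescence reflects streptokinase promoter inhibition or plain growth inhibition; 0% = median of DMSO wells and 100% = positive control at its reference dose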
NALP3 yeast inh – NALP3 inflammasome inhibitors in reconstituted yeast, primary screen, luminescence, uHTS; Yeast reconstituted NLRP3/ASC/caspase-1, beta-gal luminescence, 24 h; inhibition, % at 10 µM; 330,000 compounds, 0.39% hits; AID 2825, 2010;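 active = inhibition of 50% or more; inactive = inhibition below 50%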;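 also: plate controls were induced DMSO wells for no effect and uninduced yeast grown without galactose for full effect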
PfHsp90 set2 – growth inhibition of PfHsp90-expressing yeast, primary screen, antimalarial PfHsp90 inhibitor project, S. cerevisiae, BacTiter-Glo luminescence, single point, set 2; BacTiter-Glo ATP, 48 h; yeast lacking PDR1 and PDR3 efflux regulators; AID 504621, 2011; 310,000 compounds, 0.32% hits; inhibition, % at 9.4 µM;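 active = every replicate shows inhibition above about 80%, whatever the replicate mean, limit read from the data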;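 also: 0% = DMSO neutral controls and 100% = 20 µM radicicol positive controls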
tim10-1 inh – growth inhibitors of tim10-1 mutant yeast, primary screen, luminescence, uHTS; S. cerevisiae tim10-1 ts strain growth, BacTiter-Glo, 24 h; inhibition, % at 20 µM; 330,000 compounds, 2.2% hits;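 active = inhibition of at least 40%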;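 also: mutant grown at 25 °C; 0% = DMSO wells with yeast and 100% = wells holding no yeast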
TIM10 inh – growth inhibitors of isogenic TIM10 control yeast, primary screen, counter-screen for tim10-1 yeast inhibitor project, luminescence, uHTS. S. cerevisiae TIM10 strain growth, BacTiter-Glo luminescence, 24 h. inhibition, % at 10 µM. 330,000 compounds, 1.4% hits;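 active = inhibition of 40% or more at the single tested concentration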;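 also: wild-type TIM10 isogenic control strain grown at permissive 25 °C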
tim23-1 confirm – tim23-1 mutant yeast growth inhibitors, confirmation, luminescence, single concentration | shares compounds with tim23-1 inh | S. cerevisiae tim23-1 growth, BacTiter-Glo luminescence, 24 h | inhibition, % at 20 µM | 4,400 compounds, 83% hits | AID 463218, 2010;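 active = inhibition above about 39% in either of two replicate wells at 20 µM, limit read from the data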;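 also: temperature-sensitive tim23-1 mutant grown at 25 °C; 0% = DMSO wells with yeast and 100% = medium wells without yeast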
Numbers without * were called inactive; . = not tested or not shown.

SMILES	tim23-1 inh	SKKanGAS inh	NALP3 yeast inh	PfHsp90 set2	tim10-1 inh	TIM10 inh	tim23-1 confirm
Cc1csc(Cn2c(CN(C)C)nc3ccccc3c2=O)n1	10.1	.	1.4	-14.6	8.1	8.7	.
c1ccc(-c2cc3ccccc3cn2)cc1	50.6*	.	30.2	5.6	-9.3	8.4	75.4*
c1ccc(Cn2nnc3c(N4CCCCCC4)ncnc32)cc1	22.2	17.0	12.0	-26.1	19.3	-7.6	.
Cc1cc(NC(=O)CN2C(=O)NC(C)(c3ccc(Cl)cc3)C2=O)no1 (stereo unspecified)	16.1	5.1	18.2	-4.9	3.3	5.4	.
CCOC(=O)c1c(C=O)c(C)n(Cc2ccccc2)c1C	22.5	-0.1	7.9	50.4	27.9	25.7	.
COc1cccc(/C(C)=N/Nc2ccc(S(=O)(=O)N3CCCCC3)cn2)c1	51.5*	.	3.2	-32.3	26.6	39.1	44.0*
CC1(C)CC(=O)C=C(OC(=O)c2ccc(Cl)cc2)C1	40.9	3.1	12.2	3.1	9.2	13.7	.
CC(C)CCN1CC(=O)N2[C@@H](Cc3c([nH]c4ccccc34)C2(C)C)C1=O	9.2	7.8	21.4	-5.1	13.5	-2.8	.
O=C(OCc1nc2ccccc2s1)c1ccc([N+](=O)[O-])o1	54.8*	7.4	14.8	12.5	0.1	19.6	58.8*
Cc1sc2nc(SCc3ccccc3)n(Cc3ccco3)c(=O)c2c1C	16.3	21.4	11.1	12.2	6.7	0.4	.
O=C(CSc1cccc[n+]1[O-])CSc1cccc[n+]1[O-]	71.0*	16.6	6.8	7.8	5.3	-19.1	61.3*
CCOC(=O)c1c(C=O)c(C)n(Cc2ccc(Cl)cc2)c1C	63.0*	-3.1	11.0	.	29.9	34.3	58.2*
CC(C)COP(=O)(OCC(C)C)C(Nc1ccccc1)c1ccc(F)cc1 (stereo unspecified)	46.5	0.2	4.0	-15.5	15.2	25.0	.
Cc1cccc(NC(=O)CSc2nnnn2-c2ccc3c(c2)OCCO3)n1	-15.0	-5.5	12.8	12.9	14.5	1.5	.
CCOc1ccc2nc(SCC(=O)Nc3cc(C)on3)c(C)cc2c1	-1.1	-3.3	20.5	-12.1	0.2	-21.0	.
CCOC(=O)c1sc(NC(=O)c2cccs2)cc1C	55.4*	1.4	25.0	14.8	21.2	34.2	77.8*
Cc1cc([N+](=O)[O-])ccc1NC(=S)NC(=O)Cc1ccccc1	50.1*	3.7	37.4	.	35.4	29.6	26.8
Cc1ccc2nc(SCC(=O)Nc3nnc(SCC(N)=O)s3)[nH]c2c1	-4.1	-1.4	4.9	-22.8	-0.7	-9.5	.
COc1ccc2sc(-c3ccc(N(C)C)cc3)c(C#Cc3cncn3C)c2c1	27.4	.	-1.3	13.2	1.6	6.1	.
Cc1ccc2cc(C=O)c(Cl)nc2c1	50.1*	7.6	22.6	-24.5	13.0	30.9	48.1*
CON(C)S(=O)(=O)c1cccc(C(=O)N(CC(=O)Nc2ccccc2C(F)(F)F)Cc2ccco2)c1	19.2	.	10.6	0.9	7.1	6.8	.
COc1ccc(C(C[N+](=O)[O-])c2c(C)[nH]n(-c3ccccc3)c2=O)cc1 (stereo unspecified)	75.7*	5.3	20.1	116.7*	21.2	10.3	66.6*
CCCCNC1=CC(=O)C(=O)c2ccccc21	55.3*	1.3	8.8	-9.8	-3.1	21.8	55.6*
C/C(=N\Nc1nc(C)cc(-c2ccccc2)n1)c1ccc(O)cc1	50.1*	-0.2	3.9	18.4	30.4	25.8	48.5*
O=C(NC(=S)NCc1ccco1)c1cccc(Cl)c1	56.5*	-2.1	3.9	-15.2	16.8	3.5	47.2*
CCC1CCCCN1CC(=O)c1c(C)[nH]c2cc(C)ccc12 (stereo unspecified)	-5.2	0.6	16.3	-7.4	9.5	-9.5	.

From PubChem
